For 11 molecules, outcome and AC50 results are on record in PubChem BioAssay (EPA / NIEHS).

“And” between values parts separate entries of the source, which are not always exact repeats. Equal values may be shown once. Records with an inconclusive call do not appear. Some structures have more than one record in an assay (separate samples or runs), and their calls can disagree. The source made the active and inactive calls. The calls were made as follows, unless noted: active = hit-call score of the fitted dose curve at least 0.9, where 1 is the maximum; inconclusive = response in the unintended direction; inactive = score below 0.9.

Test [1] can be described thus: CLD_ACTIN_48hr: CellzDirect (CLD) Gene Expression Assay for Baseline Control (Actin) at 48 hours (AID 2283702). The gist of the method:
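Background-control actin mRNA read by qNPA chemiluminescence at 48 h. Human hepatocyte cultures from two donors received fresh multi-concentration chemical doses daily for two days; 0.2% DMSO served as vehicle baseline.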

Read-out in test [2]: xenobiotic metabolism (CYP1A2), CYP1A2 (gene 1544)
Description: CLD_CYP1A2_48hr: CellzDirect (CLD) Gene Expression Assay for xenobiotic metabolism (CYP1A2) at 48 hours (AID 2283703). The gist of the method:
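Cytotoxicity was flagged yes/no from morphology, while CYP1A2 transcript induction was detected by qNPA chemiluminescence after a 48-hour exposure. Human primary hepatocyte cultures from separate donors received fresh dosing solutions daily over two days, with 0.2% DMSO as vehicle and baseline.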

Read-out in test [3]: xenobiotic metabolism (CYP1A1), CYP1A1 (gene 1543)
Put plainly: CLD_CYP1A1_48hr: CellzDirect (CLD) Gene Expression Assay for xenobiotic metabolism (CYP1A1) at 48 hours (AID 2283705). The gist of the method:
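CYP1A1 transcript measured by quantitative nuclease protection (chemiluminescent) 48 h after two daily treatments of human hepatocyte cultures, versus 0.2% DMSO. Morphology-based cytotoxicity flags accompany data; two donor preparations used.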

Read-out in test [4]: glucuronosyltransferase (UGT1A1), UGT1A1 (gene 54658)
Description: CLD_UGT1A1_48hr: CellzDirect (CLD) Gene Expression Assay for glucuronosyltransferase (UGT1A1) at 48 hours (AID 2283709).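 Also: actives increase expression relative to DMSO so potency refers to induction.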 The gist of the method: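 Quantitative nuclease protection assay (chemiluminescent) for UGT1A1 mRNA at 48 h in human hepatocyte cultures from two donors, redosed daily with fresh solutions. Induction fitted relative to 0.2% DMSO; phase-contrast morphology annotated cytotoxicity.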

Read-out in test [5]: sulfotransferase (SULT2A), SULT2A1 (gene 6822)
Put plainly: CLD_SULT2A_48hr: CellzDirect (CLD) Gene Expression Assay for sulfotransferase (SULT2A) at 48 hours (AID 2283710).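 Also: hits raise SULT2A1 transcript above the 0.2% DMSO vehicle baseline.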 The gist of the method:
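SULT2A1 transcript measured by qNPA chemiluminescence in human primary hepatocyte cultures after 48 h, with fresh dosing solutions on two consecutive days; gain-of-signal fitting against 0.2% DMSO vehicle; cytotoxicity annotated from phase-contrast morphology.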

Test [6] in a line: Tanguay_ZF_120hpf_ActivityScore_legacy: (Legacy) Oregon State University Tanguay Lab 120 Hour Post-fertilization zebrafish Assay Score for Activity (AID 2283742).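 As to AC50: dechorionated Tropical 5D wild-type zebrafish embryos held singly per well; static exposure from 6 hpf until 120 hpf at 28 °C.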 The gist of the method:
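In this whole-embryo screen, dechorionated zebrafish were exposed from 6 hpf until 120 hpf at 28C under a 0.64% DMSO vehicle. Developmental malformations and death were recorded by brightfield microscopy as binary endpoints.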

Test [7] can be described thus: STM_H9_OrnithineISnorm_perc: Stemina devTOX quickPredict H9 human embryonic stem cell (hESC)-based Assay for Ornithine (ORN) Metabolite Biomarker, Normalized (AID 2283712; active = hit-call score of the fitted dose curve at least 0.9, where 1 is the maximum; inactive = score below 0.9;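 also: ornithine released into spent medium during last day measured by mass spectrometry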). The gist of the method:
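Ornithine secreted by H9 hESCs after 72h compound treatment (daily media/compound renewal) was quantified in final-day media by UPLC-HRMS. Values are isotope-standard-normalized, expressed relative to 0.1% DMSO, fitted in positive direction.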

The nature of test [8]: STM_H9_CystineISnorm_perc: Stemina devTOX quickPredict H9 human embryonic stem cell (hESC)-based Assay for Cystine (CYSS) Metabolite Biomarker, Normalized (AID 2283713; active = hit-call score of the fitted dose curve at least 0.9, where 1 is the maximum; inactive = score below 0.9). The gist of the method:
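Cells are held undifferentiated and treated for 72h, receiving fresh medium with compound every 24h. Cystine secreted during the final day is quantified by UPLC-HRMS against a labeled spike-in, then expressed relative to the DMSO vehicle median.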

Test [9] can be described thus: STM_H9_OrnCyssISnorm_ratio: Stemina devTOX quickPredict H9 human embryonic stem cell (hESC)-based Assay for Ornithine (ORN):Cystine (CYSS) Ratio (AID 2283714). The gist of the method: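 H9 hESC, 72h, q24h re-dose; last-day media → acetonitrile deproteinization → UPLC-HRMS. ORN:CYSS ratio from isotope-normalized EIC areas, vs 0.1% DMSO; MTX references on each plate.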

Test [10] can be described thus: CEETOX_H295R_MTT_cell_viability: Viability Assessment in the CeeTox HT-H295R MTT Assay (AID 2283718; active = hit-call score of the fitted dose curve at least 0.9, where 1 is the maximum; inactive = score below 0.9;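 as to AC50: curve fitted both ways so AC50 may mark viability loss or gain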). The gist of the method:
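H295R cells prestimulated 48 h with 10 uM forskolin, then exposed 48 h to test chemical (0.1% DMSO final). Viability by MTT (0.5 mg/ml, 4 h, 37 C), absorbance 570/650 nm; percent change versus DMSO, bidirectional fit.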

Read-out in test [11]: HMG-CoA synthase (HMGCS2), HMGCS2 (gene 3158)
Description: CLD_HMGCS2_48hr: CellzDirect (CLD) Gene Expression Assay for HMG-CoA synthase (HMGCS2) at 48 hours (AID 2283711). The gist of the method: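 mRNA induction read by qNPA chemiluminescence, 48 h after dosing. Cultured primary human liver cells (two donor preparations) received fresh compound daily over two days against 0.2% DMSO vehicle; morphology-based cytotoxicity noted alongside.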

Read-out in test [12]: organic anion transporter (SLCO1B1), SLCO1B1 (gene 10599)
Put plainly: CLD_SLCO1B1_48hr: CellzDirect (CLD) Gene Expression Assay for organic anion transporter (SLCO1B1) at 48 hours (AID 2283707). The gist of the method: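 SLCO1B1 transcript quantified by qNPA with chemiluminescent readout after 48 h of once-daily chemical exposure. Cultured human primary hepatocytes came from two donors, with 0.2% DMSO vehicle; positive-direction fitting against DMSO, cytotoxicity flagged by morphology.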

Read-out in test [13]: alkyl and aryl transferase (GSTA2), GSTA2 (gene 2939)
Put plainly: CLD_GSTA2_48hr: CellzDirect (CLD) Gene Expression Assay for alkyl and aryl transferase (GSTA2) at 48 hours (AID 2283708).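 Also: active means mRNA induction above DMSO vehicle baseline.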 The gist of the method: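 GSTA2 mRNA quantified by qNPA chemiluminescence in human primary hepatocyte lysates after 48 h of daily fresh chemical dosing. Increases fitted against 0.2% DMSO vehicle baseline; cytotoxicity from morphology annotated yes/no.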

For `CC(C)C1(C)N=C(c2nc3ccccc3cc2C(=O)O)NC1=O` (configuration not stated), the call in [1], in test [2], in [3], in [4], in test [5] and in [6] was inactive.

In the case of `CCCC1COC(Cn2cncn2)(c2ccc(Cl)cc2Cl)O1` (configuration not stated), the AC50 in test [2] is 5.36 µM (active); in test [3] it was 20 µM (active); in test [7] it was 85.5 µM (active); in test [8], 33.6 µM (active); in [9] it was 57.5 µM (active); in test [6], 42.8 µM (active). The call in test [4], in test [5] and in [10] was inactive.

`CC(Oc1ccc(Cl)cc1Cl)C(=O)O` (configuration not stated): the result in test [2], in test [4], in test [5], in [11] and in test [6] was inactive.

On to `COP(=S)(OC)Oc1nc(Cl)c(Cl)cc1Cl`, for which the AC50 in [2] is 5.26 µM (active). For the same molecule, the outcome in test [3], in test [12], in [4], in [10] and in test [6] was inactive.

In the case of `CC(C)Oc1cc(-n2nc(C(C)(C)C)oc2=O)c(Cl)cc1Cl`, the half-maximal activity concentration (AC50) in [2] is 6.1 µM (active); in [3], 4.01 µM (active); in [5], 2.92 µM (active). Further, the call in [4], in [10] and in [6] was inactive.

Turning to `CCOP(=S)(OCC)SCn1c(=O)oc2cc(Cl)ccc21`, the AC50 in [2] is 3.96 µM (active); in test [3] it was 13.9 µM (active). The molecule was called inactive in test [4], in [5], in [11], in test [10] and in test [6].

With `Cc1ccc(-c2c(Cl)nc(C#N)n2S(=O)(=O)N(C)C)cc1`, the molecule was called inactive in test [1], in test [2] and in test [13]. Moreover, the values for the AC50 in test [3] and in [6] were 20 µM (active) and 2.27 µM (active), respectively.

For `CCCN(CCC)c1c([N+](=O)[O-])cc(S(N)(=O)=O)cc1[N+](=O)[O-]`, the call in test [2], in test [12], in [4] and in test [6] was inactive. In addition, the AC50 in test [3] was 28.9 µM (active); in test [5] it was 6.29 µM (active).

For `CO/C=C(/C(=O)OC)c1ccccc1Oc1cc(Oc2ccccc2C#N)ncn1`, the outcome in [1], in test [4], in test [7], in test [8], in [9] and in test [6] was inactive. Moreover, the AC50 in test [6] is 9.41 µM (active) and 2.03 µM (active).

Take `C=CCC1=C(C)C(OC(=O)C2C(C=C(C)C)C2(C)C)CC1=O` (configuration not stated): the call in test [2], in test [3], in [5], in test [11] and in test [6] was inactive. Moreover, the half-maximal activity concentration (AC50) in test [4] was 11.1 µM (active); in [10] it was 9.99 µM (active).

Consider `C#CCOS(=O)OC1CCCCC1Oc1ccc(C(C)(C)C)cc1` (configuration not stated), for which the concentration at half-maximal activity (AC50) in test [2] is 3.47 µM (active); in test [7], 3.33 µM (active); in [8], 2.42 µM (active); in test [9], 2.89 µM (active). Also, the call in test [3], in [5], in test [11] and in test [6] was inactive.

The term AC50 denotes the concentration at which the activity in the assay is half-maximal.
